# Measurements published in PubChem BioAssay (NCATS).
# Results filed as inconclusive are left out. Activity calls are given as the source filed them. Unless noted, calls come from the whole dose curve. Numbered stars: 1 amine (or outer) side, 2 acyl side, 3 side chain; on linkers, the order of the positions; unused ones are H or OH. Bridge positions count the residues as written; N and C are the ends. Square brackets hold non-standard residues; d marks the D form. Peptide text beside a SMILES is read from it. I, II: the chains in the order shown. Actinocin(9to1) = Cc1c2oc3c(C)ccc(C(=O)[*:1])c3nc-2c(C(=O)[*:2])c(N)c1=O; NMeV = CN[C@H](C(=O)O)C(C)C; Sar = CNCC(=O)O
# Tests used:
# [1] = Cell Viability - Hek293 (AID 427;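 active = compounds whose dose-response curve shows a full or clear partial loss of cell viability, called from curve shape rather than a numeric limit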;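 note: potency is the fitted concentration of half-maximal effect; cells exposed to compound for 40 hours at 37 °C before reading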); conditions: qHTS
# In short: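 HEK293 cells in complete medium were exposed to compound for 40 hr at 37 °C, then cellular ATP was read by CellTiter-Glo luminescence. Data were normalized to DMSO (basal) and 100 uM tamoxifen (100% inhibition), and AC50 came from Hill fits.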
# [2] = Cell Viability - Jurkat (AID 426;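 active = dose-dependent loss of cell ATP signal giving a full or clear fitted curve, ranked by lower potency value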; note: potency is the fitted concentration of half-maximal effect); conditions: qHTS
# In short: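 Jurkat (clone E6-1, human T-cell leukemia) cells, 5000/well in complete medium, were exposed to compound for 40 hr at 37 °C. Viability was read as intracellular ATP by CellTiter-Glo luminescence; AC50 came from Hill fits of concentration-response data.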
# [3] = Cell Viability - MRC5 (AID 434); conditions: MRC5 lung fibroblast viability, qHTS;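 note: potency is the fitted concentration of half-maximal effect; potency reflects cytotoxicity seen as loss of intracellular ATP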
# In short: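 qHTS cytotoxicity in human lung fibroblast MRC5 cells; 40 hr treatment, 37 °C; cellular ATP by luciferase luminescence; DMSO = 0%, 100 uM tamoxifen = 100% inhibition; Hill-fit AC50.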
# [4] = Cell Viability - SK-N-SH (AID 435); conditions: SK-N-SH neuroblastoma cell viability qHTS;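 note: potency is the fitted concentration of half-maximal effect; compound exposure lasted 40 h at 37 °C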
# In short: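 Luminescent ATP signal served as the viability read-out after 40 hours of compound treatment of human neuroblastoma SK-N-SH cells. Concentration-response data, scaled between DMSO and 100 uM tamoxifen, gave AC50 values by standard Hill modeling.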
# [5] = AP1 Signaling Pathway (AID 357; active = well fitted curve in either direction with a large enough effect, not every such curve was filed as active;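 note: ME-180 reporter cells stimulated with EGF at its EC50 level; % is set by controls: 0 for no effect and ±100 for the full control effect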); conditions: ME-180 (cervical carcinoma) AP-1-bla reporter, EGF-induced, beta-lactamase ratio, 5 h; at 17.2 µM (top of the series)
# In short: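 First, ME-180 AP-1-bla cells were cultured overnight at 37 °C in low-serum Opti-MEM. Next, titrated compounds with EC50 EGF were incubated 5 hours. Finally, CCF4 was added for 2.5 hours and the 460/530 nm ratio recorded.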
# [6] = NFAT Signaling Pathway (AID 444; active = well fitted curve in either direction with a large enough effect, not every such curve was filed as active;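 note: carbachol stimulus at about its EC50 of 1 µM final; % is set by controls: 0 for no effect and ±100 for the full control effect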); conditions: Jurkat NFAT-bla M1, carbachol, beta-lactamase ratio, 5 h; at 17.2 µM (top of the series)
# In short: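 Read-out: CCF4 FRET ratio (460 nm/530 nm) after 1 h RT dye loading, used for %activity and AC50 from titration series. Cells: Jurkat NFAT-β-lactamase/M1 line, treated with compound plus 1 uM carbachol for 5 h, 37 °C.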
# [7] = Cell Viability - BJ (AID 421); conditions: BJ fibroblast viability, qHTS;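 note: potency is the fitted concentration of half-maximal effect; cells exposed to compound for 40 hours at 37 °C before readout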
# In short: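 Normal human BJ foreskin fibroblasts, 1500/well in complete medium, treated 40 hr at 37 °C. Cellular ATP by CellTiter-Glo luminescence; normalized to DMSO and 100 uM tamoxifen, AC50 from Hill fit.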
# [8] = Cell Viability - HepG2 (AID 433); conditions: qHTS;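 note: potency is the fitted concentration of half-maximal effect; potency for ATP loss meaning cytotoxicity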
# In short: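 Read-out is luciferase-based quantitation of cellular ATP as a measure of viable HepG2 cells after 40 h treatment at 37 °C. Signal decrease is scaled between DMSO-only and 100 uM tamoxifen controls, with AC50 fitted by the Hill equation.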
# [9] = target: Cytochrome P450 1A2 (Homo sapiens) (UniProt P05177); assay: p450-cyp1a2 (AID 410); conditions: recombinant CYP1A2, luciferin-ME demethylation, luminescence; series mostly up to 25.6 µM; note: potency is the fitted concentration of half-maximal effect;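 for activity change, negative = inhibition: -100% = full effect of reference inhibitor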
# Sequence of Cytochrome P450 1A2 (Homo sapiens) (P05177 whole entry, looked up): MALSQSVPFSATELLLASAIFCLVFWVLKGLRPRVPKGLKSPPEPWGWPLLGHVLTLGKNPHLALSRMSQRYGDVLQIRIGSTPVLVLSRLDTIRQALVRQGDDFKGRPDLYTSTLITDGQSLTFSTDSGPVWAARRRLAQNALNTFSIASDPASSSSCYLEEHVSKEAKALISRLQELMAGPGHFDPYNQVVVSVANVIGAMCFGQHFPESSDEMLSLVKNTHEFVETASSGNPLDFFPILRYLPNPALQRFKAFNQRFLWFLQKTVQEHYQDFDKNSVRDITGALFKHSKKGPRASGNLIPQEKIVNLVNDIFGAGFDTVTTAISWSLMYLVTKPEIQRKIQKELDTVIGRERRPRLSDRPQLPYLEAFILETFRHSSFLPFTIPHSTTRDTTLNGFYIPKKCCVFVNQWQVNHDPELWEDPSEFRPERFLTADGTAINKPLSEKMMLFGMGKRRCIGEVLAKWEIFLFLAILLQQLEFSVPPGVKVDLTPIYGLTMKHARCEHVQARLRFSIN
# In short: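 Human CYP1A2 (20nM) demethylated Luciferin-ME at its Km (100uM) in 100mM KPO4. After 10 min compound preincubation, NADPH regeneration ran the reaction 60 min at room temperature. Luciferin was read by luminescence, normalized to 57 uM furafylline.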
structure (smiles),measurement,setting,value
CC(=O)Oc1ccc(C(c2ccc(OC(C)=O)cc2)c2ccccn2)cc1,Potency,[1],> 92 µM (inactive)
COc1cccc2c1C(=O)c1c(O)c3c(c(O)c1C2=O)C[C@@](O)(C(C)=O)C[C@@H]3O[C@H]1C[C@H](N)[C@H](O)[C@H](C)O1,Potency,[1],0.00723 µM (active)
Oc1c(Cl)cc(Cl)cc1Sc1cc(Cl)cc(Cl)c1O,Potency,[2],47.8 µM (active)
same,Potency,[1],36.2 µM (active)
CC(C)(C)CC(C)(C)c1ccc(OCCOCC[N+](C)(C)Cc2ccccc2)cc1,Potency,[2],26.8 µM (active)
CC(=O)O[C@]1(C(C)=O)CC[C@H]2[C@@H]3C[C@H](C)C4=CC(=O)CC[C@]4(C)[C@H]3CC[C@@]21C,Potency,[3],> 92 µM (inactive)
same,Potency,[4],> 92 µM (inactive)
CCn1cc(C(=O)O)c(=O)c2cnc(N3CCCC3)nc21,"activity change, negative = inhibition",[5],5.94% (inactive)
same,"activity change, negative = inhibition",[6],5.83% (inactive)
CCCCCCc1ccc(O)cc1O,Potency,[7],> 92 µM (inactive)
same,Potency,[2],> 92 µM (inactive)
same,Potency,[1],> 92 µM (inactive)
same,Potency,[8],> 92 µM (inactive)
same,Potency,[3],> 92 µM (inactive)
same,Potency,[4],> 92 µM (inactive)
"Cc1c2oc3c(C)ccc(C(=O)N[C@@H]4C(=O)N[C@H](C(C)C)C(=O)N5CCC[C@H]5C(=O)N(C)CC(=O)N(C)[C@@H](C(C)C)C(=O)O[C@@H]4C)c3nc-2c(C(=O)N[C@@H]2C(=O)N[C@H](C(C)C)C(=O)N3CCC[C@H]3C(=O)N(C)CC(=O)N(C)[C@@H](C(C)C)C(=O)O[C@@H]2C)c(N)c1=O (I: T[dV]P[Sar][NMeV] / II: T[dV]P[Sar][NMeV]; ester I:1-I:C, II:1-II:C; linker I:N-II:N via Actinocin(9to1))",Potency,[7],0.00132 µM (active)
same,Potency,[2],0.0015 µM (active)
same,Potency,[1],0.00102 µM (active)
same,Potency,[8],> 92 µM (inactive)
same,Potency,[3],> 92 µM (inactive)
same,Potency,[4],> 92 µM (inactive)
NC(=NCCCCCCN=C(N)/N=C(\N)Nc1ccc(Cl)cc1)/N=C(\N)Nc1ccc(Cl)cc1,Potency,[9],15.8 µM (active)
same,Potency,[2],42.1 µM (active)
same,Potency,[1],45.6 µM (active)
same,Potency,[8],39.6 µM (active)
same,Potency,[3],50 µM (active)
same,Potency,[4],46.5 µM (active)
CC/C(=C(/CC)c1ccc(O)cc1)c1ccc(O)cc1,Potency,[7],> 92 µM (inactive)
same,Potency,[2],21.5 µM (active)
same,Potency,[8],> 92 µM (inactive)
same,Potency,[3],> 92 µM (inactive)
CN1[C@@H]2CC[C@H]1CC(OC(=O)c1c[nH]c3ccccc13)C2 (some centres undefined),Potency,[9],inactive
CC[N+](CC)(CCNC(=O)C(=O)NCC[N+](CC)(CC)Cc1ccccc1Cl)Cc1ccccc1Cl,Potency,[9],inactive
O=C(O)CCCCC(=O)O,Potency,[7],> 92 µM (inactive)
same,Potency,[2],> 92 µM (inactive)
same,Potency,[1],> 92 µM (inactive)
same,Potency,[8],> 92 µM (inactive)
same,Potency,[3],> 92 µM (inactive)
same,Potency,[4],> 92 µM (inactive)
CN(C)/N=N/c1nc[nH]c1C(N)=O,Potency,[7],> 92 µM (inactive)
same,Potency,[1],> 92 µM (inactive)
same,Potency,[8],> 92 µM (inactive)
same,Potency,[3],> 92 µM (inactive)
same,Potency,[4],> 92 µM (inactive)
C[C@@H]1CN(CCCn2c3ccccc3c3ccccc32)C[C@H](C)N1,Potency,[9],0.794 µM (active)
CCCC1O[C@@H]2C[C@H]3[C@@H]4CCC5=CC(=O)C=C[C@]5(C)[C@H]4[C@@H](O)C[C@]3(C)[C@]2(C(=O)CO)O1 (some centres undefined),"activity change, negative = inhibition",[5],2.92% (inactive)
same,"activity change, negative = inhibition",[6],23.6% (inactive)
CCCC(=O)Nc1ccc(OCC(O)CNC(C)C)c(C(C)=O)c1 (centres undefined),"activity change, negative = inhibition",[5],0.101% (inactive)
same,"activity change, negative = inhibition",[6],-15.3% (inactive)
C=CCc1ccc(O)c(OC)c1,Potency,[7],> 92 µM (inactive)
same,Potency,[2],> 92 µM (inactive)
same,Potency,[1],> 92 µM (inactive)
same,Potency,[8],> 92 µM (inactive)
same,Potency,[3],> 92 µM (inactive)
same,Potency,[4],> 92 µM (inactive)
CC(C)(Oc1ccc(Cl)cc1)C(=O)O,"activity change, negative = inhibition",[5],-0.859% (inactive)
same,"activity change, negative = inhibition",[6],15.7% (inactive)
CC(=O)OCC(=O)[C@@]1(O)[C@H](C)C[C@H]2[C@@H]3CCC4=CC(=O)C=C[C@]4(C)[C@@]3(F)[C@@H](O)C[C@@]21C,"activity change, negative = inhibition",[5],-10.4% (inactive)
same,"activity change, negative = inhibition",[6],29.8% (inactive)
Cc1cccc(C)c1NC(=O)CN1CCN(CCCC(c2ccc(F)cc2)c2ccc(F)cc2)CC1,"activity change, negative = inhibition",[5],4.39% (inactive)
same,"activity change, negative = inhibition",[6],5.94% (inactive)
Nc1ccc(C(=O)O)cc1,Potency,[7],> 92 µM (inactive)
same,Potency,[2],> 92 µM (inactive)
same,Potency,[1],> 92 µM (inactive)
same,Potency,[8],> 92 µM (inactive)
same,Potency,[3],> 92 µM (inactive)
same,Potency,[4],> 92 µM (inactive)
CN1CCC(=C2c3ccccc3Sc3ccccc32)CC1,Potency,[9],inactive
same,"activity change, negative = inhibition",[6],-31.6% (active)
